Most compounds without a hit are left out; they make up all but 7.4% or so of the library.
NIH3T3 tox – cytotoxic compounds in NIH 3T3 cells; 4.3% of 94,000 active; Potency, µM (series often up to 96.7 µM), for inactives: at the top dose activity change, negative = cytotoxicity, hits mostly inhibitors; NIH 3T3 viability, CellTiter-Glo ATP luminescence, 48-72 h; also: nearly all actives have a fitted effect of over 55% in size
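ATP-dependent luminescence (CellTiter-Glo) served as the viability signal for NIH 3T3 cells treated with compound for 48 or 72 hr at 37 °C.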
SNCA expr inhib – inhibitors of alpha-synuclein (SNCA) gene expression; HEK-293 SNCA-luciferase knock-in, luminescence, 24 h; Potency, µM (top dose mostly 57.2 µM), without a hit: top-dose activity change, negative = inhibition, actives largely listed as inhibitors; 0.17% of 140,000 active; AID 1671194;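 also: plate controls were DMSO cells for no effect and cell-free wells for full effect; nearly all actives have a fitted effect of over 45% in size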
hNpr1 antagonist – blocks ANP-stimulated signaling of human Npr1 receptor | HEK293 hNpr1 GloSensor cGMP, ANP-stimulated luminescence | Potency, µM (top dose mostly 46.3 µM), inactives show at the top dose activity change, negative = inhibition, actives largely listed as inhibitors | 1.6% of 76,000 active | AID 1347048; calls by dose curve; also: nearly all actives have a fitted effect of over 60% in size
Target sequence (P16066 whole entry, looked up): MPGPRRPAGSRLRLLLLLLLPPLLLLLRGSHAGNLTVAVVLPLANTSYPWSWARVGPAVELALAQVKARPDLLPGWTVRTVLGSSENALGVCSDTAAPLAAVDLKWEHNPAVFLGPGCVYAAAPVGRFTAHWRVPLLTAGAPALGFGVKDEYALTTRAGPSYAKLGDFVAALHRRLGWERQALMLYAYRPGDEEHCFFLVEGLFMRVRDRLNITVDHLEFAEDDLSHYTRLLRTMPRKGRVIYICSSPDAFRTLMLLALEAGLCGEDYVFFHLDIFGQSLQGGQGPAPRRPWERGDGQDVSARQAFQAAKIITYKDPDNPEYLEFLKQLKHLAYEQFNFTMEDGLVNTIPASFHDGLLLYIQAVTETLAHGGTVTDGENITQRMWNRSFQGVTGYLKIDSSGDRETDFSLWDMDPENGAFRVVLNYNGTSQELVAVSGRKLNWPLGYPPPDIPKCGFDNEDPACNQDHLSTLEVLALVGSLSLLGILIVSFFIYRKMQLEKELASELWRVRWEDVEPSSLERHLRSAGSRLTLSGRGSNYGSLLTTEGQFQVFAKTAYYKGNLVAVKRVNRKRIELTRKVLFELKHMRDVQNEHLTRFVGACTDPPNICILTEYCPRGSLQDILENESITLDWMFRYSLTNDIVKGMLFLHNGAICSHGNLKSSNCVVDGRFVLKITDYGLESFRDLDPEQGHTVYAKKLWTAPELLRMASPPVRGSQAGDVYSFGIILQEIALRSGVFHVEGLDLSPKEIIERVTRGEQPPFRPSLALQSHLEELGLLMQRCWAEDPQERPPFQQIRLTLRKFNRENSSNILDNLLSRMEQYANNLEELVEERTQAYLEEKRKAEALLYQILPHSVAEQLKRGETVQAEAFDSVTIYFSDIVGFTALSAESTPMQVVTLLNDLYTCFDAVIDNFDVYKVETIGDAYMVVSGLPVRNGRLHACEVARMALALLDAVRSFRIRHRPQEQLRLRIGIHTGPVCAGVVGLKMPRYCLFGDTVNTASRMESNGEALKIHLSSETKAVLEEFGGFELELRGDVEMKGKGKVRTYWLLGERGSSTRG
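HEK293 cells stably expressing human Npr1 and cGMP GloSensor pGS-40F, loaded 2 h with 2% GloSensor reagent, given compound 30 min at room temperature. Luminescence read before and 20 min after 0.1 nM hNppA.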
HEK293 tox – cytotoxic compounds in HEK 293 cells; HEK 293 viability, ATP luminescence (CellTiter-Glo), 48-72 h; AID 1345083; 6.6% of 94,000 active; Potency, µM (highest dose often 115 µM), for inactives: top-dose activity change, negative = cytotoxicity, usual class: inhibitors; also: nearly all actives have a fitted effect of over 60% in size
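Cells seeded first (HEK 293, 250 cells/well), then compound added by pintool. Incubation ran 48 or 72 hr at 37 degree Celsius. CellTiter-Glo was added and luminescence imaged after 10 min at room temperature.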
SNCA viab count – cell viability loss counter-screen | 0.12% of 150,000 active | AID 1671193 | HEK-293-SNCA-luc viability, GF-AFC fluorescence, 24 h | Potency, µM (top dose mostly 57.1 µM), without a hit: at the highest dose activity change, negative = cytotoxicity, hits mostly cytotoxic;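 also: 0% = DMSO-treated cells and -100% = medium-only wells without cells; nearly all actives have a fitted effect of over 30% in size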
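Cytotoxicity counterscreen: after 24 h compound treatment of genome-edited SNCA-luciferase HEK-293 cells, live-cell protease substrate GF-AFC read by fluorescence after 30 min; activity scaled between DMSO (0%) and medium-only (-100%), curves Hill-fitted.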
FLuc inh – inhibitors of firefly (Photinus pyralis) luciferase; purified P. pyralis luciferase, luminescence, biochemical; P08659; Potency, µM (top dose mostly 115 µM), actives largely listed as inhibitors; AID 1347043; 2.5% of 76,000 active; also: nearly all actives have a fitted effect of over 65% in size
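Cell-free enzyme assay, 10nM P. pyralis luciferase, luciferin and ATP each at 10uM. Inhibition profiled over a 6-point titration, read as luminescence.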
Numbers without * were called inactive; i = inactive; ? = inconclusive; . = no result given; [ ] = remark or other dose. Unless noted, calls follow the shape of the dose curve; as a rule, active = well fitted curve in the direction sought with a large enough effect; inconclusive = small, poorly fitted or top-dose-only effect, or another doubt; inactive = no such curve, though single readings can be large; an effect the other way counts as inactive or inconclusive. Unless noted, % is scaled to controls: 0 for no effect and ±100 for the full control effect; potency is read from the fitted curve at half-maximal effect.

SMILES	NIH3T3 tox	SNCA expr inhib	hNpr1 antagonist	HEK293 tox	SNCA viab count	FLuc inh
Cc1nn(C)c(C)c1CN(Cc1cnc(N2CCCCC2)nc1)C1CC1	?	3%	13µM*	25µM*	-16%	?
O=C(NC[C@H]1O[C@H](Cc2cc(-c3ccc(F)cc3)on2)CC[C@@H]1O)c1ccc(F)cc1	?	15%[87.6 µM]	16µM*	?	-9%[87.6 µM]	40µM*
C=CCn1cc2c3c(cccc31)[C@H](CC(C)C)N[C@H](C(=O)NCc1ccccc1OC)C2	25µM*	?	-5%[70.6 µM]	40µM*	-24%[87.6 µM]	i
O=C(CCc1cccnc1)N1CC(CNc2ccccc2)C2(C1)CN(c1ccccc1)C2 (stereo not given)	?	?	-14%[70.6 µM]	?	-17%[87.6 µM]	i
c1ccc(-c2ccc3ncc(Nc4ccc5c(c4)OCCO5)n3n2)cc1	?	9%[87.6 µM]	-11%[70.6 µM]	89µM*	10%[87.6 µM]	?
O=C1COc2ccc(-c3ccccc3)nc2CN1Cc1ccccc1F	?	-19%[87.6 µM]	-11%[70.6 µM]	?	2%[87.6 µM]	i
Cc1noc2c(NCCN(C)C)cc(-c3ccccn3)nc12	?	-8%[87.6 µM]	1%[70.6 µM]	79µM*	-2%[87.6 µM]	i
COc1ccc(CNC(=O)C2CCCN2Cc2ccc(-c3cccc(OC)c3)cc2)cc1 (stereo not given)	40µM*	-11%	.	32µM*	3%	.
O=C(NCc1ccc(F)cc1)c1nc2sccn2c1-c1cccnc1	-19%	-11%	.	-3%	-6%	.
COc1ccc(F)c(-c2nc(Cn3cnc4ccccc43)c(C)o2)c1	?	-13%	?	?	-10%	i
COc1ccc(C(=O)N2CCOCC3(CN(Cc4cccc(Cl)c4)C3)C2)cc1OC	?	?	-2%[70.6 µM]	45µM*	-25%[87.6 µM]	i
O=C(CCC1CCN(c2cc(NC3CC3)ncn2)CC1)NCc1cc(F)cc(F)c1	?	4.5µM*	?	?	10%	?
O=C(Cc1ccc(F)cc1)Nc1cc(-c2ccncc2)nn1-c1ccccc1	?	-16%	.	?	2%	.
COc1ccc(-c2noc([C@@H]3C[C@@H](O)CN3Cc3cccc(C#N)c3)n2)cc1	-26%[138 µM]	85%[87.6 µM]	?	?	-17%[87.6 µM]	22µM*
Cc1cc(C)n(CCC(=O)N2c3ccccc3CC2c2noc(C3CCOCC3)n2)n1 (stereo not given)	?	72%	-29%	?	-8%	25µM*
CCn1nccc1C(=O)NCCn1ccn2nc(-c3ccc(C)c(C)c3)cc2c1=O	-29%	23%	-2%	25µM*	-29%	4µM*
O=C(Nc1ccc2c(c1)OCCO2)N1CCCC1c1nc(CCOCC2CCCC2)no1 (stereo not given)	-23%	78%	0%	?	-15%	?
O=C(NCc1ccc(Cl)cc1)c1ccc2nnc(Cc3ccco3)n2c1	?	-13%	.	0%	4%	.
N#Cc1cccc(C(=O)N2CCN3CCS(=O)(=O)N(C4CC4)C(=O)C3C2)c1 (stereo not given)	-12%	6%	.	i	3%	.
CC(=O)N1CCN(C(=O)c2cc(-c3cc(Cl)cc(Cl)c3)c3nncn3n2)CC1	-16%	-11%	.	0%	13%	.
O=C(Nc1ccc2c(c1)OCCO2)N1CCCC1c1nncn1C1CCCC1 (stereo not given)	-9%	26%	.	1%	-8%	.
COc1cccc(CNC(=O)C2CCN(c3nccc(Nc4ccccc4Cl)n3)CC2)c1	?	-13%	.	?	-2%	.
Cc1ccc([S+](=O)([O-])NC2CCN(c3ccc4nnc(C)n4n3)CC2)cc1	-27%	.	.	?	.	.
CCOC(=O)c1c(C)n(-c2ccccc2)c2ccc(OC(=O)c3cccc(C)c3)cc12	.	-17%	.	.	-23%	.
